Entries with a potency or affinity are not part of this list. Inconclusive results are not listed. Active and inactive are the calls of the source. No rule for the calls is given here.
Test: Vero cell cytotoxicity, cytotoxicity control for M. tuberculosis inhibitor project, purified and synthesized samples, set 8 (AID 602431)
Conditions: series mostly up to 100 µM

Row | Structure (SMILES) | outcome
1 | O=C(CSc1nc2c(c(=O)[nH]1)CCCC2)NC1CCCCC1 | inactive
2 | O=C(c1ccc(CNc2c(N3CCOCC3)c(=O)c2=O)cc1)N1CCC(c2ccccc2)CC1 | inactive
3 | COC(=O)C(Cc1ccccc1)NC(=O)CSc1nc2ccccc2c(=O)[nH]1 (configuration not stated) | inactive
4 | CC(C)CCNC(=O)CSc1nc2ccccc2c(=O)[nH]1 | inactive
5 | O=C(CSc1nc2c(c(=O)[nH]1)CCC2)NC1CCCCC1 | inactive
6 | CC(C)CCNC(=O)CSc1nc2c(c(=O)[nH]1)CCCC2 | inactive
7 | O=C(NCc1ccc(C(=O)N2CCN(c3ccccc3)CC2)cc1)NC1CCCCC1 | inactive
8 | COCCNC(=O)CSc1nc2ccccc2c(=O)[nH]1 | inactive
9 | CC(C)CCNC(=O)CSc1nc2c(c(=O)[nH]1)CCCCC2 | inactive
10 | O=C(CSc1nc2ccccc2c(=O)[nH]1)NC1CCOCC1 | inactive
11 | O=C(c1ccc(CNc2c(N3CCCC3)c(=O)c2=O)cc1)N1CCN(c2ccccc2)CC1 | inactive
12 | O=C(c1ccc(CNc2c(N3CCOCC3)c(=O)c2=O)cc1)N1CCN(c2ccccc2)CC1 | inactive

Reference: PubChem BioAssay AID602431 (Southern Research Specialized Biocontainment Screening …, 2012)
